From PubChem
A selection: hits, their analogues and other compounds. The true share with any hit is near 4.6%.
SKKanGAS inh: SKKanGAS growth inhibition; S. pyogenes SKKanGAS, kanamycin growth, BacTiter-Glo, 6 h; inhibition, % at 7.5 µM; actives 1.3% (n = 300,000); AID 1662;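 active = mean replicate score, as percent of positive control median, at least 50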;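 note: strain carries kanamycin resistance gene driven by streptokinase promoter and grows in 40 µg/ml kanamycin; loss of luminescence reflects streptokinase promoter inhibition or plain growth inhibition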
tim23-1 inh: tim23-1 yeast growth inhibition; AID 463212; inhibition, % at 20 µM; S. cerevisiae tim23-1 growth, BacTiter-Glo luminescence, 24 h; actives 1.3% (n = 330,000);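 active = growth inhibition of the mutant yeast at or above 50%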;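 note: temperature-sensitive mutant grown at 25 °C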
NALP3 yeast inh: blocks the NALP3 inflammasome reconstituted in yeast; Yeast reconstituted NLRP3/ASC/caspase-1, beta-gal luminescence, 24 h; inhibition, % at 10 µM; actives 0.39% (n = 330,000); AID 2825;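 active = inhibition of 50% or more; inactive = inhibition below 50%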
PfHsp90 yeast 2: growth inhibition of yeast expressing Plasmodium Hsp90 | inhibition, % at 9.4 µM | S. cerevisiae expressing PfHsp90, BacTiter-Glo ATP, 48 h; yeast lacking PDR1 and PDR3 efflux regulators | actives 0.32% (n = 310,000);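 active = every replicate shows inhibition above about 80%, whatever the replicate mean, limit read from the data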
tim10-1 inh: growth inhibitors of tim10-1 mutant yeast; inhibition, % at 20 µM; actives 2.2% (n = 330,000); S. cerevisiae tim10-1 ts strain growth, BacTiter-Glo, 24 h;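 active = inhibition of at least 40%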;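 note: mutant grown at 25 °C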
TIM10 inh: TIM10 yeast growth inhibition; S. cerevisiae TIM10 strain growth, BacTiter-Glo luminescence, 24 h; inhibition, % at 10 µM; actives 1.4% (n = 330,000);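 active = inhibition of 40% or more at the single tested concentration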;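 note: wild-type TIM10 isogenic control strain grown at permissive 25 °C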
NALP3 yeast conf: confirmation of NALP3 inhibitors in yeast. shares compounds with NALP3 yeast inh. yeast expressing human NALP3, luminescence. inhibition, % at 10 µM. actives 81% (n = 1,300). AID 435006; in the data active = inhibition above about 48%
Casp1-ASC yeast: active in yeast caspase-1-ASC counter-screen for NALP3 inhibitors | shares compounds with NALP3 yeast inh | yeast expressing Caspase-1-ASC, luminescence counter screen | inhibition, % at 10 µM | actives 66% (n = 1,000) | AID 488784
NALP3 retest: confirmation retest of NALP3 inhibitors in yeast; shares compounds with NALP3 yeast inh; yeast expressing human NALP3, luminescence read-out; inhibition, % at 10 µM; actives 53% (n = 1,000); AID 488794
Each line names hits and unclear results; the compound was inactive in the other large screens (follow-up assays come after a bar, where shown). Cut-off read from the data, not from the text of the source, unless noted: active = inhibition above about 50%; inactive = the rest.

O=[N+]([O-])c1cccc(C=NNc2ccc3ccccc3n2)c1O	PfHsp90 yeast 2 137.1 (no result: SKKanGAS inh, tim23-1 inh, NALP3 yeast inh, tim10-1 inh, TIM10 inh)
Cc1cccc(Nc2nc(Cl)ncc2F)c1C	none
Cc1cc(NC(c2cccnc2)c2ccc3cccnc3c2O)no1 (centres undefined)	none
COCCn1c(SCC(=O)N2CCCCC2)nc2c(c1=O)SC(C)C2 (centres undefined)	none
Fc1ccc(-c2nnn(Cc3nc4ccccc4s3)n2)cc1	NALP3 yeast inh 54.0 | NALP3 yeast conf 64.9 | Casp1-ASC yeast inactive | NALP3 retest inactive
Cc1ccc(C(=O)NC(=S)NNC(=O)c2ccc([N+](=O)[O-])cc2)cc1	SKKanGAS inh 79.5
COc1ccc(CN2CCNC(=O)C2CC(=O)NCc2cc(C)n(C)n2)c(F)c1 (centres undefined)	none
COc1ccccc1Nc1nc(N)nc(CN2CCN(Cc3ccccc3)CC2)n1	none (no result: PfHsp90 yeast 2)
O=[N+]([O-])c1ccc(N=Nc2c(Cl)cc(O)cc2Cl)cc1	SKKanGAS inh 50, PfHsp90 yeast 2 131 (no result: tim23-1 inh, NALP3 yeast inh, tim10-1 inh, TIM10 inh)
CC(C)c1ccc(OCC(=O)NNC(=S)NC(=O)c2ccco2)c(Br)c1	SKKanGAS inh 116.7
COc1ccccc1CNC(=O)c1ccc(NC(=O)CC2SC(N3CCCC3)=NC2=O)cc1 (centres undefined)	none (no result: SKKanGAS inh)
O=C(Nc1ccc(F)cc1)C1(S(=O)(=O)c2ccc(Cl)cc2)CC1	NALP3 yeast inh 55.1 | NALP3 yeast conf 74.8 | Casp1-ASC yeast inactive | NALP3 retest inactive
CC(=O)Nc1cccc(C(=O)Nc2cccnc2)c1	none
CC(=O)N1N=C(c2ccc(C)c([N+](=O)[O-])c2)OC1(C)C	NALP3 yeast inh 53.3 | NALP3 yeast conf 49.4 | Casp1-ASC yeast 74.8 | NALP3 retest 56.8
CCSc1nnc(NC(=O)c2cccs2)s1	NALP3 yeast inh 52.5 | NALP3 yeast conf 63.7 | Casp1-ASC yeast inactive | NALP3 retest inactive
O=C(NC(=S)NNC(=O)c1ccccc1O)c1ccc(F)cc1	SKKanGAS inh 80.9, NALP3 yeast inh 50.4 | NALP3 yeast conf 66.8 | Casp1-ASC yeast inactive | NALP3 retest 52.1
CCOC(=O)c1c(NC(=O)C(C)N2CCN(S(=O)(=O)c3cccs3)CC2)sc2c1CCC(C)C2 (centres undefined)	none
Cc1ccc(C(=O)NNC(=S)NC(=O)c2ccc(Cl)cc2Cl)cc1	SKKanGAS inh 97.7, NALP3 yeast inh 51.0 | NALP3 yeast conf 65.7 | Casp1-ASC yeast 50.5 | NALP3 retest inactive
Cc1ccc(C(=O)NC(=S)NNC(=O)c2ccccc2O)cc1	SKKanGAS inh 102.1, NALP3 yeast inh 53.2 | NALP3 yeast conf 56.0 | Casp1-ASC yeast inactive | NALP3 retest inactive
O=C(CSCc1ccccc1)N=Nc1c(O)[nH]c2ccccc12	none
O=C(O)c1ccccc1-c1csc(-c2ccccc2)n1	none
Cc1ccc2nc(-c3ccncc3)c(Nc3ccccc3)n2c1	none
Clc1ccc(/C=C/c2nc3ccccc3[nH]2)cc1	NALP3 yeast inh 54.0 | NALP3 yeast conf 76.8 | Casp1-ASC yeast 54.1 | NALP3 retest 71.0
COc1nc(-c2ccccc2)ncc1S(=O)(=O)c1ccccc1	NALP3 yeast inh 56.7 | NALP3 yeast conf inactive | Casp1-ASC yeast inactive | NALP3 retest inactive
O=C(Nc1ccc(Br)cn1)c1cccc2ccccc12	NALP3 yeast inh 51.5 | NALP3 yeast conf inactive
COc1ccc(C(=O)NC(=S)NNC(=O)c2cccc(C)c2)cc1	SKKanGAS inh 113.0, NALP3 yeast inh 50.8 (no result: PfHsp90 yeast 2) | NALP3 yeast conf inactive | Casp1-ASC yeast inactive | NALP3 retest inactive
CCOC(=O)Cc1csc(NC(=O)c2cccc(Cl)c2)n1	NALP3 yeast inh 63.6 (no result: PfHsp90 yeast 2) | NALP3 yeast conf 60.4 | Casp1-ASC yeast 68.2 | NALP3 retest 53.9
S=C(Nc1cc(Cl)cc(Cl)c1)NC1CCN(Cc2ccccc2)CC1	NALP3 yeast inh 55.6 | NALP3 yeast conf 52.7
Fc1ccc2c(c1)C1OCCCC1C(c1ccccc1)N2 (centres undefined)	NALP3 yeast inh 61.9 | NALP3 yeast conf inactive
CCOc1cc(S(=O)(=O)Nc2ccccc2CC)ccc1Cl	none
CCNC(=O)COC(=O)c1cc(-c2ccc(OC)cc2)nc2ccccc12	none
COCCNC(=S)N/N=C(\C)c1ccc2cc(OC)ccc2c1	none
O=[N+]([O-])/C=C\c1ccc(N2CCCC2)c(F)c1	PfHsp90 yeast 2 106 (no result: tim23-1 inh, NALP3 yeast inh, tim10-1 inh, TIM10 inh)
Cc1nn(-c2ccccc2)c(C)c1/C=N/NC(=O)c1cc(-c2cccc3ccccc23)n[nH]1	SKKanGAS inh 51.0
COc1ccc(C(CNc2ccc(C(F)(F)F)cn2)N(C)C)cc1OC (centres undefined)	none
CC1CCCN(c2ncnc3c2cnn3-c2ccccc2)C1 (centres undefined)	NALP3 yeast inh 53.8 | NALP3 yeast conf 61.5
O=C(NCCCCc1ccccc1)c1ccccc1F	NALP3 yeast inh 54.1 | NALP3 yeast conf 62.5 | Casp1-ASC yeast 53.1 | NALP3 retest inactive
COc1ccccc1NC(=O)Nc1ccc(C)cn1	NALP3 yeast inh 61.1 | NALP3 yeast conf 76.3 | Casp1-ASC yeast 68.2 | NALP3 retest 64.8
Cc1cc2c(cc1C)C(=O)C(=O)N2	none (no result: SKKanGAS inh, tim23-1 inh, NALP3 yeast inh, tim10-1 inh, TIM10 inh)
CCn1c(SCC(=O)OC2CCCCC2)nc2ccccc2c1=O	NALP3 yeast inh 51.4 | NALP3 yeast conf 71.2 | Casp1-ASC yeast 50.3 | NALP3 retest inactive
O=C(NCCO)c1ccc2c3n(nc2c1)-c1ccccc1CO3	none
CCc1ccc(C2C(C#N)=C(N)N(N(C)C)C3=C2C(=O)CCC3)cc1 (centres undefined)	none
Cc1ccc(Nc2c([N+](=O)[O-])ccc3c2=NC2(CCCCC2)N=3)cc1	NALP3 yeast inh 51.7 | NALP3 yeast conf 56.0
CC(=O)NC1=NC(=O)/C(=C/c2cc(C)n(-c3ccc(NC(C)=O)cc3)c2C)S1	SKKanGAS inh 79 (no result: PfHsp90 yeast 2)
O=C(CSc1nnc(-c2cccs2)o1)c1cccs1	none
Cc1nc2c3ccccc3nc(NNC(=O)CCC(=O)NCCN3CCN(c4ccccc4F)CC3)n2n1	NALP3 yeast inh 52.2 | NALP3 yeast conf 75.8 | Casp1-ASC yeast 53.5 | NALP3 retest 71.2
O=C(Nc1cccc(Cl)c1)c1cc(-c2ccco2)on1	NALP3 yeast inh 59.1 | NALP3 yeast conf 74.2 | Casp1-ASC yeast 62.6 | NALP3 retest inactive
C=C1C(=O)O[C@H]2C[C@H]1[C@@H](OC(C)=O)C/C(C)=C/CC/C(C)=C\CC[C@]2(C)O	none (no result: SKKanGAS inh, tim23-1 inh, NALP3 yeast inh, tim10-1 inh, TIM10 inh)
